Assay results as given in the supplement of paper PMC11732987, “Enantioselective OTUD7B fragment discovery through chemoproteomics screening and high-throughput optimisation” (Communications Chemistry, 2025).

Columns and labels:
Experiment in all cases: log2 ratio of Biotin-Ahx-Ub-VS probe labelling (fragment/DMSO); higher = less target engagement (more negative = stronger competition), active = hit call of the paper (q ≤ 0.05, log2 ratio ≤ -1)
Details in all cases: compound concentration: 200 uM; treatment time: 3 h
[1] = molecular target: USP9X (UniProt Q93008)
USP9X, sequence (Q93008 whole entry, the tested form may be a part): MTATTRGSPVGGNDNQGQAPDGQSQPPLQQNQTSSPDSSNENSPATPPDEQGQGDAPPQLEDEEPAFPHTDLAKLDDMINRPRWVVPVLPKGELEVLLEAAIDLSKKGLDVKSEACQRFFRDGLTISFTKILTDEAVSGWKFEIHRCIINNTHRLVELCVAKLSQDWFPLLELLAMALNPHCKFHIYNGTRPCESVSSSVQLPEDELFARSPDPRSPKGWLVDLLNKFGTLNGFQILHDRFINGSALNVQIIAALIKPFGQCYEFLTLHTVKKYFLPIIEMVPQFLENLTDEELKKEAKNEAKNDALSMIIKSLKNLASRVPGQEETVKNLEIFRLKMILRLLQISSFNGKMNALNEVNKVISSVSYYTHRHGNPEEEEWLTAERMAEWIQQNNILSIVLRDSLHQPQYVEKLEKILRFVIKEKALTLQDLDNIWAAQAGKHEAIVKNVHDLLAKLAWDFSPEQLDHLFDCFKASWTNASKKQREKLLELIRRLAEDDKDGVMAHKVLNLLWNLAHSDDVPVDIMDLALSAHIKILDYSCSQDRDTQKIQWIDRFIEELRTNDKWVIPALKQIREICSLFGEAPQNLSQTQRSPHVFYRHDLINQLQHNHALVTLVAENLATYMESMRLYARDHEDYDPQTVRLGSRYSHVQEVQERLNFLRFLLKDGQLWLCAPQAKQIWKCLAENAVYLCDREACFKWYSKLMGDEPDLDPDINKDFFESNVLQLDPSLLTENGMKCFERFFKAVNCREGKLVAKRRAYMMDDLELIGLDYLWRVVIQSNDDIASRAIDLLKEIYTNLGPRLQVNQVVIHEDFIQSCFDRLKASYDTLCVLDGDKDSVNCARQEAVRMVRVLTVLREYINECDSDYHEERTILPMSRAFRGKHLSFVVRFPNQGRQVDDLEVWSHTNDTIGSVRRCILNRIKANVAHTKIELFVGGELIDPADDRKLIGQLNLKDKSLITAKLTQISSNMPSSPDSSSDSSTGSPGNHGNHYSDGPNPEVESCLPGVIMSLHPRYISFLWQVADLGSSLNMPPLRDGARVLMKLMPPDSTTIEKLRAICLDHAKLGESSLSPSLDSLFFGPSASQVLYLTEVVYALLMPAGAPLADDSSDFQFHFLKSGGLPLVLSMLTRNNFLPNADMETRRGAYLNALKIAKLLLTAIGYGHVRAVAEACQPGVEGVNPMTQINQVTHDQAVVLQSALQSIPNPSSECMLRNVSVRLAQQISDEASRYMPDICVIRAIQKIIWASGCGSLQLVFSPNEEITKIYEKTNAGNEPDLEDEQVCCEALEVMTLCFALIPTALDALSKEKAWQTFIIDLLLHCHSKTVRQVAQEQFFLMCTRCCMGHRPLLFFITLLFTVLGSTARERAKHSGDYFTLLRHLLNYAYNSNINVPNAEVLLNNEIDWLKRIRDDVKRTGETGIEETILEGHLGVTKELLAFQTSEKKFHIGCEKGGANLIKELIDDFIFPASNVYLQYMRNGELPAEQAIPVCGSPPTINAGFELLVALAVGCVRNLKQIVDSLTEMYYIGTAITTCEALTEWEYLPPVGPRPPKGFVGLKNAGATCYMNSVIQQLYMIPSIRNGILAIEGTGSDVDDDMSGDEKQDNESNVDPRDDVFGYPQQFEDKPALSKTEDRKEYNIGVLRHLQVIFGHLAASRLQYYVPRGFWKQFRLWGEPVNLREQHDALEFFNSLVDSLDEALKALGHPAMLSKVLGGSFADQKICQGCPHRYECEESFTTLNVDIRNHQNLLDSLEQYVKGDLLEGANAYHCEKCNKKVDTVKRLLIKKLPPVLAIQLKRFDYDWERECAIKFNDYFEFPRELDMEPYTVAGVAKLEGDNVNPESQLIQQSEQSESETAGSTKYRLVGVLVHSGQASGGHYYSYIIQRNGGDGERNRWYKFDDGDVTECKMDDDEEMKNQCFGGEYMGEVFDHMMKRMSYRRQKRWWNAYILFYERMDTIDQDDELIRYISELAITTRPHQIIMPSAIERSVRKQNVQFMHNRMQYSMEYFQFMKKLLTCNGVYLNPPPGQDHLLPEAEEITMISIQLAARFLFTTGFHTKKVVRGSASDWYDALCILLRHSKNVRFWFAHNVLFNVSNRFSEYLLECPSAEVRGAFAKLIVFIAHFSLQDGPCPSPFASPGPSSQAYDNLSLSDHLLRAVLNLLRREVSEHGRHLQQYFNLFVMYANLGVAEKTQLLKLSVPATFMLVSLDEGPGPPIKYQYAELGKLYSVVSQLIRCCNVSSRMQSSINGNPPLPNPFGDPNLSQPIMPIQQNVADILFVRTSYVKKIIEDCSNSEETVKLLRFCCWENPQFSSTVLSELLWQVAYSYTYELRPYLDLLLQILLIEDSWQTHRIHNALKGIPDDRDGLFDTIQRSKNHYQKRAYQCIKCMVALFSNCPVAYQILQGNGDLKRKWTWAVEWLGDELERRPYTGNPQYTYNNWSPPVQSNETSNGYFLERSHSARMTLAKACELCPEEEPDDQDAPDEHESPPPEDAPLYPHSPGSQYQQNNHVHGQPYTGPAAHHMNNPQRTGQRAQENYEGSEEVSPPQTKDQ
Procedure, shortened: (§1)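 In triplicate, 495 µg of HEK293T lysate per sample was incubated with fragment at 200 µM or vehicle for 3 h. Biotin-Ahx-Ub-VS was then added to 0.5 µM final for 1 h, and labelled DUBs were captured with NeutrAvidin, digested with LysC and trypsin, and measured by diaPASEF LC-MS/MS. Data are average log2 fragment/vehicle ratios by unpaired t-test from global-median-normalised Spectronaut label-free quantities, restricted to proteins with ≥2 unique peptides.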

[2] = molecular target: UniProt O00487
UniProt O00487, sequence (O00487 whole entry): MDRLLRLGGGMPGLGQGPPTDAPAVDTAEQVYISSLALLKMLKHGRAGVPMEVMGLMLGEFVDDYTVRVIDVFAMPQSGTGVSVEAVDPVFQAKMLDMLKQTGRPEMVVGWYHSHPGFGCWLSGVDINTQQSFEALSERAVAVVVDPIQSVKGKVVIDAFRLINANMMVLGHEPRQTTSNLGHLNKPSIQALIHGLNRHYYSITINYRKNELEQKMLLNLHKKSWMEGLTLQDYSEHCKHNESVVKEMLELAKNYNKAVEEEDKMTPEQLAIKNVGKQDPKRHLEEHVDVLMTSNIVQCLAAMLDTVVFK
Procedure, shortened: as §1

[3] = molecular target: UniProt O00507
Procedure, shortened: as §1

[4] = molecular target: UniProt P51784
UniProt P51784, sequence (P51784 whole entry): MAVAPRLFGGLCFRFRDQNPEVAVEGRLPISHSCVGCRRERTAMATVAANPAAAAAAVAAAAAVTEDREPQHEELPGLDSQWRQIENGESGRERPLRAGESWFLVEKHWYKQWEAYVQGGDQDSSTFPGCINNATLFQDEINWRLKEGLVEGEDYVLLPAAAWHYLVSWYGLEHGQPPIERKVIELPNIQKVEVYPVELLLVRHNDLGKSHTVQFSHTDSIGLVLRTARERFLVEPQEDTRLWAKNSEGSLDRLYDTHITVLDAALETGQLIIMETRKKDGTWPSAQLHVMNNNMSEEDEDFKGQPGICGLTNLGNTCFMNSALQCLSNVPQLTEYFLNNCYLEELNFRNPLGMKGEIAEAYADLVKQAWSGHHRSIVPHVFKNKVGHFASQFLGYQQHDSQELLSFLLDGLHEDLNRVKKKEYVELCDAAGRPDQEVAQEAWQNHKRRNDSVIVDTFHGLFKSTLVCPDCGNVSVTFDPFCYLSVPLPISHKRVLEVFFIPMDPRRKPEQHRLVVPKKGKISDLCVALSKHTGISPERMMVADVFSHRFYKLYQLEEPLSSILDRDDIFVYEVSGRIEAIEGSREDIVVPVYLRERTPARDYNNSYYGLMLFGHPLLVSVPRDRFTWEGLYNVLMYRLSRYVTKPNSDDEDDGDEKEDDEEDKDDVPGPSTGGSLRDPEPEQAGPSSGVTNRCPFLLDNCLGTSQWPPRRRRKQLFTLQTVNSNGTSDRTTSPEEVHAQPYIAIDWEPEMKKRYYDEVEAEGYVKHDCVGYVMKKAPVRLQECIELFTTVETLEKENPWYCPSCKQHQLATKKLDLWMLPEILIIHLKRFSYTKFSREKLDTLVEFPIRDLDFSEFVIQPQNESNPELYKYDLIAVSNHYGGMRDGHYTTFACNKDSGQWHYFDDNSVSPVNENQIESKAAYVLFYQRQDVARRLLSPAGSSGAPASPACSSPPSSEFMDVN
Procedure, shortened: as §1

[5] = molecular target: T1, UniProt Q5T2D3
T1 sequence (whole entry): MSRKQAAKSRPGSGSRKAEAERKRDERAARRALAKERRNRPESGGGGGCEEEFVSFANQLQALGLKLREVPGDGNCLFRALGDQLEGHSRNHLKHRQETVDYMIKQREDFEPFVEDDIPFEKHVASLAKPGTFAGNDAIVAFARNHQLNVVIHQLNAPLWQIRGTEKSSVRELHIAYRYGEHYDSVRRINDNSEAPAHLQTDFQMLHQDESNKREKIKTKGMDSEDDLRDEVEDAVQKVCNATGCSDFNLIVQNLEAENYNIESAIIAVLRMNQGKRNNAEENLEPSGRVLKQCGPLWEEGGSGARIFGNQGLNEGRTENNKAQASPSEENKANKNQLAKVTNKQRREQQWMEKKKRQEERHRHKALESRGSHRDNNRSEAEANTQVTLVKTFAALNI
Procedure, shortened: as §1

[6] = molecular target: T2, UniProt Q8TE49
T2 sequence (whole entry): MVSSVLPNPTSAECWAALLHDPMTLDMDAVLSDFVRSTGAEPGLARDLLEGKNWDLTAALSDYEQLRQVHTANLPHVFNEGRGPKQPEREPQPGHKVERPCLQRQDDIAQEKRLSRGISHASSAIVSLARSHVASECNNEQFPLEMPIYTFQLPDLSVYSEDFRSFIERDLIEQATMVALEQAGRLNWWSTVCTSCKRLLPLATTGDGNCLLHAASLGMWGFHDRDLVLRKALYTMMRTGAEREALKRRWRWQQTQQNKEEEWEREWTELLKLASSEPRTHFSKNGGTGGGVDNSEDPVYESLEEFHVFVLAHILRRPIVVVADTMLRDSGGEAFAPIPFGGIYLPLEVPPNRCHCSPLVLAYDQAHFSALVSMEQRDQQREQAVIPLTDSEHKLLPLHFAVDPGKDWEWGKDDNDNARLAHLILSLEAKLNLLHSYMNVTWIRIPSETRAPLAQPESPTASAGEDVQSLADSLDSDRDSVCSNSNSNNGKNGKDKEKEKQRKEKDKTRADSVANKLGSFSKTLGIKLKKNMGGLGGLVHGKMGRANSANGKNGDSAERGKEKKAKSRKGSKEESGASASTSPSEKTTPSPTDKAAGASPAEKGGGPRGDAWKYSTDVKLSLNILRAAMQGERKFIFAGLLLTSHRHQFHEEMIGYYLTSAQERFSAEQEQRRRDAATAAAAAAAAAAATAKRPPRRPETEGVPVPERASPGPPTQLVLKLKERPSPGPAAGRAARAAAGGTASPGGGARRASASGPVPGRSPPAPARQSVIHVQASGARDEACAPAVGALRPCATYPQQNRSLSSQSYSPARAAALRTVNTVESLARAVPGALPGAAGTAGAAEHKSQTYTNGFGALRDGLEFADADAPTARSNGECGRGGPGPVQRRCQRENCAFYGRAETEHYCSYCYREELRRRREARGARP
Procedure, shortened: as §1

[7] = molecular target: T3, UniProt Q9P2H5
T3 sequence (whole entry): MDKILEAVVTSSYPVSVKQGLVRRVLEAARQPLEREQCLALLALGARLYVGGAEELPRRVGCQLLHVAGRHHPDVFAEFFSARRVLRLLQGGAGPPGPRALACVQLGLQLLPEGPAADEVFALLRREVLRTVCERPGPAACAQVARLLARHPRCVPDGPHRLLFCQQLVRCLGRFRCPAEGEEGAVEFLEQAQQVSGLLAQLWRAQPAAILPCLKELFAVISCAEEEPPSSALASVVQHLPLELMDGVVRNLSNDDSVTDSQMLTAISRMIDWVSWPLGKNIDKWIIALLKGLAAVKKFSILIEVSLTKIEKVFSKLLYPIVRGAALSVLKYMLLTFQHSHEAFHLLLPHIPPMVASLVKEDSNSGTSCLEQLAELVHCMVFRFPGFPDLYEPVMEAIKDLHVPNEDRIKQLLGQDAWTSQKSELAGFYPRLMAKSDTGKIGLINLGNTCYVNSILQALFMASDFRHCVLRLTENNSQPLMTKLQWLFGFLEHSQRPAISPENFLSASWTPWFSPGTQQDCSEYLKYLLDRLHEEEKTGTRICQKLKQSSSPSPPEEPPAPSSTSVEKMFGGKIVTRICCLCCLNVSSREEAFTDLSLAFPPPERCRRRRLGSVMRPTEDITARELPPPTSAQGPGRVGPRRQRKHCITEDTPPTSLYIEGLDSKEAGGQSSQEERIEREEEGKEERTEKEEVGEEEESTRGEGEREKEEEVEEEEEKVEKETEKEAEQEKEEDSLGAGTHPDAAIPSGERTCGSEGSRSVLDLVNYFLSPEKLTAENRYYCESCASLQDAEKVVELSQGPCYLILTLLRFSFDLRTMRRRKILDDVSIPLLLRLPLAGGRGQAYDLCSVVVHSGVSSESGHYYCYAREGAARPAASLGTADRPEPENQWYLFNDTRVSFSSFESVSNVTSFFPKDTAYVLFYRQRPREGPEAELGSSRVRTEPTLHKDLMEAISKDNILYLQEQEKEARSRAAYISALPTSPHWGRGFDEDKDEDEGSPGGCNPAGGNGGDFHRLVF
Procedure, shortened: as §1

[8] = molecular target: T4, UniProt Q9UGI0
T4 sequence (whole entry): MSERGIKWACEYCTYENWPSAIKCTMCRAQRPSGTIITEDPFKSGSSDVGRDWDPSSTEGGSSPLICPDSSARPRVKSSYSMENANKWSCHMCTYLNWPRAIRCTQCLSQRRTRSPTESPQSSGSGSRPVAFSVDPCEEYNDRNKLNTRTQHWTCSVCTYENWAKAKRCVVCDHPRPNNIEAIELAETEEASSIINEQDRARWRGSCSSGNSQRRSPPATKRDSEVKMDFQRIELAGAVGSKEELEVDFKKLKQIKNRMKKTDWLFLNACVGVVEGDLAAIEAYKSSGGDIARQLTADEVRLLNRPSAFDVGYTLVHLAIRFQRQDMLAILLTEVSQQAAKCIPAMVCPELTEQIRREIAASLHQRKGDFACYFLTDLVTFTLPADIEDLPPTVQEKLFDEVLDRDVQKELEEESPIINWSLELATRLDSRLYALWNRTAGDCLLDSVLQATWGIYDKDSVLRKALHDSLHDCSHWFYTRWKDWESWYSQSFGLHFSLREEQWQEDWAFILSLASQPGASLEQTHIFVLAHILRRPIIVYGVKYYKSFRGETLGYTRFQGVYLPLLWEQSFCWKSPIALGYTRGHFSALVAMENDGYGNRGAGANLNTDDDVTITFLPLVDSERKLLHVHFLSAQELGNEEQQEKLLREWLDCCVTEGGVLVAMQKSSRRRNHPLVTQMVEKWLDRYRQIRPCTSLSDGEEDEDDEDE
Procedure, shortened: as §1

[9] = molecular target: T5, YOD1 (UniProt Q5VVQ6)
T5 sequence (whole entry): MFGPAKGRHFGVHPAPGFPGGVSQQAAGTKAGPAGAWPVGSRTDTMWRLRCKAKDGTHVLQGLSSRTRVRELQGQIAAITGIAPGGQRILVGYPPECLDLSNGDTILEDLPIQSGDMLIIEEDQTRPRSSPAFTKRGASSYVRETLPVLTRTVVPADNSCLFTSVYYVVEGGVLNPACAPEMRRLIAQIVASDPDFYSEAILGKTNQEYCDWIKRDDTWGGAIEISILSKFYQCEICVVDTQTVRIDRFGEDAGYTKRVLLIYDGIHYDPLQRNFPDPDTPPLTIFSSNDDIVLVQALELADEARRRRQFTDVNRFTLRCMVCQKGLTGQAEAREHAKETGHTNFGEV
Procedure, shortened: as §1

Measured: log2 ratio of Biotin-Ahx-Ub-VS probe labelling

Cl.O=C(CN1CCN(C(=O)CCl)CC1)Nc1ccc(F)cc1
inactive: [1] 0.0748 | [2] -0.0621 | [3] 0.543 | [4] 0.0839 | [5] -0.013 | [6] -0.19 | [7] -0.164 | [8] -0.166 | [9] 0.204
